The campaign covered roughly 420,000 compounds. About 64,000 (15%) were called active. About 27% were inconclusive and are not listed. Calls follow the shape of the dose curve; as a rule, active = well fitted inhibition curve with a large enough effect; inconclusive = small, poorly fitted or top-dose-only effect; inactive = flat fitted curve, though single readings scatter. These entries were drawn from the full list.
% is scaled to controls: 0 for no effect and ±100 for the full control effect; potency is read from the fitted curve at half-maximal effect.

This experiment is described as follows: qHTS for Inhibitors of human tyrosyl-DNA phosphodiesterase 1 (TDP1): qHTS in cells in absence of CPT. Also: nearly all actives have a fitted effect of over 55% in size. Particulars: DT40 Tdp1-/- hTDP1 cells, no CPT, ATP luminescence, 48 h; activity change, negative = growth inhibition: at 46.2 µM (top of the series). Put shortly: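 Camptothecin absent (DMSO only). Human TDP1-complemented DT40 knockout cells, 400 cells/well, 37 °C for minimum 48 hr; ATP measured via CellTiter-Glo, 30 min dark incubation, luminescence.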
(In qHTS, concentration-response curves come from the screen itself.)
As to `CC(=O)NCCC(=O)Nc1nc(-c2ccc3c(c2)OCCO3)cs1`, the “activity change, negative = growth inhibition” value was -6.56% (inactive).

`CCOC(=O)C1CCN(C(=O)C2CCN(S(=O)(=O)c3c(C)noc3C)CC2)CC1`: the “activity change, negative = growth inhibition” value was -14% (inactive).

For the molecule `CC(=O)Nc1ccc(S(=O)(=O)NC(C)C(=O)OCCOc2ccc(F)cc2)cc1` (stereo unspecified), the “activity change, negative = growth inhibition” value was -12% (inactive).

On to `NS(=O)(=O)c1ccc(NC(=S)NNC(=O)c2cccs2)cc1`, for which the “activity change, negative = growth inhibition” value is -24.8% (inactive).

On to `CC1=C/C(=N\OS(=O)(=O)c2ccccc2)C=CC1=O`, for which the Potency is 1 µM (active).

For `COc1ccc(-c2nnc3n2CCCCC3)cc1`, the “activity change, negative = growth inhibition” value is -10.5% (inactive).

For `CN(C)/C=C(/C(=O)c1ccccc1Cl)S(C)(=O)=O`, the “activity change, negative = growth inhibition” value is -2.14% (inactive).

With `CCOc1ccc(NC(=O)C2CC(=O)N=C(N)S2)cc1` (stereo unspecified), the “activity change, negative = growth inhibition” value is -4.41% (inactive).

Consider `COc1ccc(C(=O)NC(=S)N2CCNC(=O)C2CC(=O)OC(C)C)cc1` (stereo unspecified), for which the “activity change, negative = growth inhibition” value is 10.8% (inactive).

As for `CSCCC(NS(=O)(=O)/C=C/c1ccccc1)C(=O)N1CCC(C)CC1` (stereo unspecified), the “activity change, negative = growth inhibition” value is -17% (inactive).

Turning to `CN(C1CCS(=O)(=O)C1)S(=O)(=O)c1ccc2ccccc2c1` (stereo unspecified), the “activity change, negative = growth inhibition” value was -18.1% (inactive).

As for `COc1cccc(OCc2nnc3n2N=C(c2ccccc2)C(CC(=O)O)S3)c1` (stereo unspecified), the “activity change, negative = growth inhibition” value was -1.23% (inactive).

Regarding `COc1ccccc1NS(=O)(=O)c1ccc(C(=O)N2CCN(c3ccccc3O)CC2)cc1`, the Potency is 16.4 µM (active).

As to `CSCCC(NC(=O)C1CCC(C)CC1)C(=O)NCc1ccco1` (stereo unspecified), the “activity change, negative = growth inhibition” value was -3.03% (inactive).

Consider `COc1cc(OC)cc(C(=O)NNC(=O)CCOc2ccccc2OC)c1`, for which the “activity change, negative = growth inhibition” value is 17.1% (inactive).

Turning to `CC1CCN(CCC(=O)Nc2ccccc2)CC1`, the “activity change, negative = growth inhibition” value is -1.21% (inactive).

For `COC(=O)c1ccc(S(=O)(=O)N2CCC(c3nc4ccccc4o3)CC2)cc1`, the “activity change, negative = growth inhibition” value is -27.1% (inactive).

On to `COc1ccc(NC(=O)CCCOc2ccc(C(C)=O)cc2)cc1S(=O)(=O)N1CCCCC1`, for which the Potency was 25.9 µM (active).

In the case of `COc1cc(/C=N/N=C(\N)c2nonc2N)cc(OC)c1OC`, the “activity change, negative = growth inhibition” value is -1.42% (inactive).

Consider `COc1ccc(SCc2noc(C(=O)NCC3CCCO3)c2C(=O)O)cc1` (stereo unspecified), for which the “activity change, negative = growth inhibition” value is 0.709% (inactive).

Turning to `CCC1(C)Cc2c(sc3nc(SC)nc(N)c23)CO1` (stereo unspecified), the “activity change, negative = growth inhibition” value was -40% (inactive).

Take `Cn1c(=O)[nH]c(=O)c2c1nc(NCCCn1ccnc1)n2Cc1cccc(Br)c1`: the “activity change, negative = growth inhibition” value is -8% (inactive).

In the case of `COc1ccc(-c2nc3n(c(=O)c2C#N)CCS3)c(OC)c1`, the “activity change, negative = growth inhibition” value is 9.93% (inactive).

As to `Cc1cc(OC(=O)c2ccc(Cl)cc2)cc(=O)n1C`, the “activity change, negative = growth inhibition” value is -48.6% (inactive).

As to `CCN(CC)C(=O)CS(=O)CC(=O)Nc1cc(OCCOC)c(Cl)cc1Cl` (stereo unspecified), the “activity change, negative = growth inhibition” value was -3.24% (inactive).

In the case of `CC(C)(C)OC(=O)C1=C(CO)CS[C@@H]2[C@H](NC(=O)Cc3ccccc3)C(=O)N12`, the “activity change, negative = growth inhibition” value is -14% (inactive).

Take `O=S(=O)(c1ccccc1)N1CCc2ccccc21`: the “activity change, negative = growth inhibition” value was -7.81% (inactive).

With `CCOC(=O)CN(Cc1ccc(OC)c(OC)c1)S(=O)(=O)c1ccc(OC)cc1`, the “activity change, negative = growth inhibition” value was -19.3% (inactive).

As for `O=C(Cn1c[n+](CC(=O)c2ccc([N+](=O)[O-])cc2)cn1)c1ccc([N+](=O)[O-])cc1`, the Potency is 20.6 µM (active).

Take `Cc1ccc(-n2ncc3c(Nc4cccc(C(=O)O)c4)ncnc32)cc1`: the “activity change, negative = growth inhibition” value is -12.6% (inactive).

Regarding `CC1CCCN(C(=O)Cn2c(=O)oc3ccccc32)C1` (stereo unspecified), the “activity change, negative = growth inhibition” value is -3.54% (inactive).

Regarding `COc1ccc2oc(=O)cc(CN3CCOCC3)c2c1`, the “activity change, negative = growth inhibition” value is 11.8% (inactive).

For `O=S(=O)(NCCc1nnc2ccc(SCc3ccc(Cl)cc3Cl)nn12)c1ccccc1`, the Potency is 14.6 µM (active).

`Cc1cccc(NC(=O)/C=C/c2ccc3c(c2)OCO3)n1`: the Potency was 18.4 µM (active).

On to `CCOc1ccc2nc(N3CCCC(C(=O)Nc4cc(C)ccc4C)C3)sc2c1` (stereo unspecified), for which the Potency is 18.4 µM (active).

For the molecule `O=S(=O)(NC1CCCC1)c1ccc(-n2cnnn2)cc1`, the “activity change, negative = growth inhibition” value was -14.2% (inactive).

`CC(C)C[C@H](NC(=O)N1CCn2c1nc1ccccc12)C(=O)NC1CC1`: the “activity change, negative = growth inhibition” value was 17.7% (inactive).

As to `Cc1cc(NC(=O)COC(=O)COc2ccc(Cl)cc2C)c([N+](=O)[O-])cc1C`, the “activity change, negative = growth inhibition” value is -40.4% (inactive).

For `COc1ccc(C2N=C(N)N=C(N)N2c2ccccc2)cc1OC` (stereo unspecified), the “activity change, negative = growth inhibition” value was -13.4% (inactive).

As to `CCCN1Cc2cccc(C(=O)NCc3ccccc3)c2C1=O`, the “activity change, negative = growth inhibition” value was -3.84% (inactive).

Consider `O=C(Nc1ccc2nc(SCC(=O)N3CCCc4ccccc43)sc2c1)c1ccc(Cl)cc1`, for which the Potency was 5.8 µM (active).

In the case of `Cc1onc(-c2c(F)cccc2Cl)c1C(=O)N(C)CC(=O)Nc1cccc(F)c1`, the “activity change, negative = growth inhibition” value is -0.215% (inactive).

In the case of `COCCN(C(=S)Nc1ccccc1OC)C1CCN(C(C)C)CC1`, the “activity change, negative = growth inhibition” value was 13.4% (inactive).

For `Cc1ccc(S(=O)(=O)N2C[C@@H]3CCCC[C@@H]3[C@@H](C)[C@H]2c2cn(Cc3ccccc3)c3ccc(F)cc23)cc1`, the Potency was 6.51 µM (active).

Turning to `CCCC1CCC(=NNC(=S)NCCc2ccccc2)CC1` (stereo unspecified), the Potency is 7.31 µM (active).

Consider `Cn1c(CCc2ccccc2)nnc1SCC(N)=O`, for which the “activity change, negative = growth inhibition” value is -18.3% (inactive).

On to `COc1ccc(NC(=O)C(=O)NCC(=O)Nc2cccc(C(F)(F)F)c2)cc1`, for which the “activity change, negative = growth inhibition” value is 10% (inactive).

For the molecule `CCOc1ccc(NC(=O)C(=O)NCCc2csc3nc(-c4ccccc4F)nn23)cc1`, the “activity change, negative = growth inhibition” value was -8.41% (inactive).

On to `C=CCOc1ccc(C(=O)Nc2ccccc2C(=O)N2CCCC2)cc1`, for which the “activity change, negative = growth inhibition” value was -21% (inactive).

As to `CCCCN(C=O)c1c(CC)nc2c(OCCC3CCCCC3)cccn12`, the Potency is 9.2 µM (active).

For the molecule `Cc1ccc(OCC(=O)Nc2nnc(-c3ccco3)s2)cc1`, the “activity change, negative = growth inhibition” value was 1.93% (inactive).
